PubChem BioAssay AID1903 (Southern Research Specialized Biocontainment Screening …, 2009)
“And” between values parts separate entries of the source, which are not always exact repeats. Equal values may be shown once. In all, about 310,000 compounds went through this assay and about 1,200 (0.39%) were called active. The rule behind the calls is not given here. Not all results are given here. Results with a measured potency or affinity are listed apart.

What follows are compounds tested against Large T antigen (Simian virus 40) (UniProt P03070) (assay: TAg ATPase/helicase activity blockers – biochemical (AID 1903)). Conditions: SV40 large T antigen ATPase/helicase inhibition assay; at 20 µM; active compounds read high.
Sequence of Large T antigen (Simian virus 40) (P03070 whole entry, looked up): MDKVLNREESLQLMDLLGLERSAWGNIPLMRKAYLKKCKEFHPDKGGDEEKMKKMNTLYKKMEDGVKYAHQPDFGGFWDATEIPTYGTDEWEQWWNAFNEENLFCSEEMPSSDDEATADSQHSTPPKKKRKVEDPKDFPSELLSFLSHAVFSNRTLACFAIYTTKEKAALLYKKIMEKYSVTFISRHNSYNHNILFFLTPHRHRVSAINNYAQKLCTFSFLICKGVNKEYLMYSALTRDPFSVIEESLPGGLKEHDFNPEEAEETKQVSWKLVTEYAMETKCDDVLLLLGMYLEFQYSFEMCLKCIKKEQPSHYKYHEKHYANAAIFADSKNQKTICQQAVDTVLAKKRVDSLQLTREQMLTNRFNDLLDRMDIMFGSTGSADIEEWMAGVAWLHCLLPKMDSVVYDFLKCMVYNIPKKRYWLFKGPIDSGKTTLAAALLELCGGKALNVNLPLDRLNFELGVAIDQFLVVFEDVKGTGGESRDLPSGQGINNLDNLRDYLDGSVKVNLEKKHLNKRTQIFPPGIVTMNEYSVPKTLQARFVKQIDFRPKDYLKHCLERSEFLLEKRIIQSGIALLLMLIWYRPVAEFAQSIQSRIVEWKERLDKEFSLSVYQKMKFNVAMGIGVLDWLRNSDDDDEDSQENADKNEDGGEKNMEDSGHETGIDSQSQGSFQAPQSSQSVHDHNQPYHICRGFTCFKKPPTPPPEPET

inhibition, inactive:
Cn1c(=O)n(CC(N)=O)c(=O)c2c1nc1n2CCCN1Cc1ccccc1 5.61%, CC(C)(C)C(=O)NC(=S)Nc1ccccc1F 0.75%, CC1=NN(c2ccc(C(=O)OC(C)C)cc2)C(=O)/C1=C\C=C\c1ccco1 12.7%, CC1=NN(c2ccccc2)C(=O)/C1=C/C=C/c1ccccc1 9.74%, O=C(/C=C/c1ccco1)Nc1cc(Cl)ccc1C(=O)O 21.9%, CC1=NN(c2ccc(Cl)c(C(=O)O)c2)C(=O)C1 27.9%, CC1=NN(c2ccccc2)C(=O)/C1=C\C=C\c1ccccc1 19.4%, CCOC(=O)c1ccc(N2N=C(C)/C(=C/C=C/c3ccco3)C2=O)cc1 21%, COC(=O)c1cc(NC(=O)Cn2c(=O)cnc3ccccc32)cc(C(=O)OC)c1 24%, CCCCc1c(O)nc(SCC(=O)NC(C)(C)C)n(-c2ccccc2C)c1=O 0.223%, Cc1ccc(NC(=O)c2oc3ccccc3c2NC(=O)C2CC2)cc1 12.7%, Cc1cc(NC(=O)/C=C\C(=O)O)c([N+](=O)[O-])cc1C 9.88%, CCCn1c(N)c(C(=O)CSc2n[nH]c(-c3ccc(C)cc3)n2)c(=O)[nH]c1=O 8.37%, CC(C)C[C@H]1CN=C(Nc2ccccc2)N1CCCC1CCCC1 16.4%, O=c1[nH]c(=O)c2nnc(N/N=C/c3ccccc3F)nc2[nH]1 11.5%, Oc1ccc(/C=N\Nc2nncc(-c3ccccc3)n2)cc1 28.1%, CC(C)C(NS(=O)(=O)c1cccc2nsnc12)C(=O)Nc1nc2ccc(Cl)cc2s1 (stereo unspecified) 1.74%, COc1ccc(S(=O)(=O)Nc2c(C(=O)O)[nH]c3ccccc23)cc1 11.7%, COc1ccc(N2C(=O)NC(=O)C2=O)cc1 1.84%, Nc1nc(Nc2ccccc2Cl)cc(=O)[nH]1 10.8%, COCn1c(-c2ccc(OC)c(OC)c2)nc2ccccc21 3.62%, O=C1CS/C(=N\N=C\c2ccco2)N1c1ccccc1 31.1%, COc1ccc2cc(S(=O)(=O)n3cnc(C)c3)ccc2c1 3.48%, CCN(CC)c1ccc(/C=N/NC(=O)CN2CCCc3ccccc32)cc1 13.9%, CCN1CCN(C(=O)NC2CC(=O)N(c3ccc(OC)cc3)C2)CC1 (stereo unspecified) 24.6%, COc1ccc(N2CCN(C(=S)Nc3ccccc3)CC2)cc1 17.3%, COc1ccc(N2CC(NC(=O)N3CCN(c4ccccc4)CC3)CC2=O)cc1 (stereo unspecified) 21.7%, CNC(=S)N1CCN(c2cccc(OC)c2)CC1 -1.1%, CCC(Sc1nc(N)c(NC(=O)c2ccc(OC)cc2)c(=O)[nH]1)C(=O)O (stereo unspecified) 7.11%, Cc1cc(NC(=O)CSc2nc(N)c(NC(=O)c3ccc(F)c(F)c3)c(=O)[nH]2)no1 5.69%, N#CC(C#N)=C1c2cc(S(N)(=O)=O)ccc2-c2ccc(S(N)(=O)=O)cc21 3.73%, N=C1/C(=C\c2ccc(OCc3ccccc3)cc2)C(=O)N=C2SC(N3CCCC3)=NN12 10.7%, O=c1[nH]c(CSc2nnc(-c3ccccc3)n2-c2ccccc2)nc2ccccc12 3.3%, COc1cccc(C(=O)NCC(=O)N2CCC3(CC2)NCCc2[nH]cnc23)c1OC 28.6%, O=C(CSc1nc(-c2ccco2)cc(C(F)(F)F)n1)Nc1ccccc1C(F)(F)F 13.3%, O=C(O)C1CC(=O)N(c2ccc(OCc3c(F)cccc3Cl)cc2)C1 (stereo unspecified) 1.79%, COc1ccc(-c2oc3ncnc(N)c3c2-c2ccccc2)cc1 5.94%, Cc1ccc(-c2oc3ncnc(N)c3c2-c2ccc(C)cc2)cc1 5.86%, Cc1cc(NC(=O)CSc2nc3ccccc3n2CC(=O)N2CCC(C)CC2)no1 -5.11%, NC1=NC(=O)C2(COC(c3ccncc3)OC2)S1 (stereo unspecified) 3.62%, CC(C)CSc1nc2ccccc2n1CC(=O)O 9.25%, CC(=O)N1C(=O)N(C(C)=O)C2C1N(C(C)=O)C(=O)N2C(C)=O (stereo unspecified) 5.35%, O=C1CCCN=C(Nc2ccc(F)c(Cl)c2)S1 9.56%, CN1C(=O)/C(=C\C=C2/CCCN2C)N(C)C1=S 17.1%, CN1CCN(/C=C2\SC(=S)NC2=O)CC1 5.4%, COc1ccc(-c2cc(C(=O)Nc3cccc(Cl)c3)no2)cc1 7.5%, O=C(COc1ccc(F)cc1)Nc1cc(S(=O)(=O)N2CCCCC2)ccc1N1CCCCC1 16%, N#CC1=C2SCN(c3ccc(F)cc3)CN2C(=O)CC1c1cccc(F)c1 (stereo unspecified) 35.6%, N#CC1=C2SCN(Cc3ccccc3)CN2C(=O)CC1c1ccccc1F (stereo unspecified) 35.3%, N#CC1=C2SCN(Cc3ccco3)CN2C(=O)CC1c1ccccc1F (stereo unspecified) 21.6%, N#CC1=C2SCN(c3ccccc3)CN2C(=O)CC1c1c(Cl)cccc1Cl (stereo unspecified) 33.9%, CCc1ccccc1N1CSC2=C(C#N)C(c3ccccc3F)CC(=O)N2C1 (stereo unspecified) 54.3% and 27%, N#CC1=C2SCN(Cc3ccco3)CN2C(=O)CC1c1cccc2ccccc12 (stereo unspecified) 24.4%, COc1ccccc1Nc1nc(NCCO)nc(N)c1[N+](=O)[O-] 7.82%, COc1ccc(-c2cc(-c3n[nH]c(=S)n3-c3ccccc3OC)[nH]n2)cc1 32.3%, O=c1cc(-c2ccccc2)nc(N2CCN(Cc3ccc4c(c3)OCO4)CC2)[nH]1 9.11%, O=C(N/N=C/c1cccnc1)c1cccc(N2CCCC2=O)c1 0.45%, Cn1cccc1Cc1nnc(SCC(=O)NCCc2ccccc2)n1C -0.6%, COc1ccc(C(=O)N2CCCC(Nc3ccc(F)cc3)C2)c(OC)c1 (stereo unspecified) 12%, COc1ccc(NC2CCCN(C(=O)c3ccc4nc(C)c(C)nc4c3)C2)cc1OC (stereo unspecified) 26.4%, COc1ccc(OC)c(C(=O)N2CCCC(Nc3ccc(F)cc3)C2)c1 (stereo unspecified) 23%, Cc1noc(C)c1C(=O)N1CCCC(Nc2ccc(C(C)C)cc2)C1 (stereo unspecified) -5.88%, COC(=O)c1cccc(C(=O)N2CCCC(Nc3ccc4c(c3)OCCO4)C2)c1 (stereo unspecified) 29.8%, COc1ccc(NC2CCCN(C(=O)c3ccc4nccnc4c3)C2)cc1OC (stereo unspecified) 32.5%, CC(C)c1ccc(NC2CCCN(C(=O)c3ccco3)C2)cc1 (stereo unspecified) 19.6%, Cc1ccc(NC2CCCN(C(=O)c3c(C)noc3C)C2)cc1C (stereo unspecified) 21.2%
